Experimental data taken from PubChem BioAssay.
Results with a measured potency or affinity are listed apart. Activity calls are given as the source filed them.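 Rule for the calls: active = signal drop whose fitted half-maximal concentration is at most twice the top valid dose, in every test run; inconclusive = mixed calls across runs, poor fit, or flat 30 to 70% inhibition; inactive = wrong direction, flat within 30%, or potency beyond limit.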

Assay: cytotoxicity in PAX8-dependent RMG-1 cells, dose response, cell-based, cherry-pick (AID 687029);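 note: cells exposed to compound for 96 hours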
Settings: RMG-1 viability, CellTiterGlo ATP luminescence, 96 h; series mostly up to 35 µM
With C[C@H](CO)N1C[C@H](C)[C@@H](CN(C)Cc2ccc(Oc3ccccc3)cc2)Oc2ccc(NS(=O)(=O)c3ccc(F)cc3)cc2CC1=O the outcome was “inactive”.
In the case of O=C(C[C@@H]1CC[C@@H]2[C@H](COC[C@H](O)CN2S(=O)(=O)c2ccccc2Cl)O1)N1CCC(Cc2ccccc2)CC1, the outcome is reported as “inactive”.
For C[C@H](CO)N1C[C@H](C)[C@H](CN(C)Cc2ccc(Cl)c(Cl)c2)OCCCC[C@H](C)Oc2ccc(NC(=O)Nc3ccc(C(F)(F)F)cc3)cc2C1=O, the outcome was “inactive”.
For COc1ccc(C#Cc2ccc([C@@H]3[C@H](CO)N4CCCCN(C(=O)Nc5ccc(F)cc5)C[C@@H]34)cc2)cc1, the outcome was “inactive”.
With C[C@H]1CCCCO[C@H](CN(C)C(=O)NC2CCCCC2)[C@@H](C)CN([C@@H](C)CO)C(=O)c2cc(NC(=O)Nc3ccc(C(F)(F)F)cc3)ccc2O1 the outcome was “inactive”.
In the case of C[C@@H]1CCCCO[C@H](CN(C)S(=O)(=O)c2cccs2)[C@@H](C)CN([C@@H](C)CO)C(=O)c2cc(NC(=O)Nc3ccc(C(F)(F)F)cc3)ccc2O1, the outcome is reported as “inactive”.
For C[C@H](O)C#Cc1cnc2c(c1)C(=O)N([C@H](C)CO)C[C@@H](C)[C@@H](CN(C)Cc1ccc(-c3ccccc3)cc1)O2, the outcome was “inactive”.
In the case of Cc1ccc(S(=O)(=O)N2CC[C@@H]3[C@H](CO)N(C)c4ccc(-c5ccc(C#N)cc5)cc4[C@@H]32)cc1, the outcome is reported as “inactive”.
In the case of O=C(C[C@H]1CC[C@H]2[C@@H](COC[C@@H](O)CN2Cc2ccc3c(c2)OCO3)O1)Nc1ccc(-c2ccccc2)cc1, the outcome is reported as “inactive”.
For COc1ccc(CN(C)C[C@H]2OCCCC[C@H](C)Oc3ccc(NC(=O)Nc4ccc(C(F)(F)F)cc4)cc3C(=O)N([C@@H](C)CO)C[C@@H]2C)cc1, the outcome was “inactive”.
In the case of C[C@@H]1CN([C@@H](C)CO)C(=O)c2cc(NC(=O)Nc3ccc(C(F)(F)F)cc3)ccc2O[C@@H](C)CCCCO[C@@H]1CN(C)Cc1ccncc1, the outcome is reported as “inactive”.
In the case of C[C@@H]1CCCCO[C@@H](CN(C)Cc2ccc(C(F)(F)F)cc2)[C@H](C)CN([C@H](C)CO)C(=O)c2cc(NS(=O)(=O)c3ccccc3)ccc2O1, the outcome is reported as “inactive”.
With N#C[C@@H]1[C@@H](c2ccc(-c3cccc(F)c3)cc2)[C@H](CO)N1C(=O)NC1CCCC1 the outcome was “inactive”.
In the case of C[C@@H]1CN([C@H](C)CO)C(=O)c2cc(NC(=O)Nc3ccc(F)cc3)ccc2O[C@@H](C)CCCCO[C@H]1CN(C)C(=O)C1CCCCC1, the outcome is reported as “inactive”.
